# In the library only some 3% were active in any assay of this set; here they are far more common.
# Bim-Mcl-1: inhibitors of Bim-Mcl-1 interaction, human; Q07820; Bead-based flow cytometry, Bim peptide-Mcl-1 binding; inhibition, % at 10 µM; 0.1% of 190,000 active; in the data active = inhibition above about 40%;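 also: 0% = no compound tracer wells and 100% = peptide blocker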
# Mcl1-Bid inh: disrupts binding of human Mcl-1 to Bid peptide; Q07820; TR-FRET Mcl-1/Bid-Dy647 peptide binding, 1536-well; inhibition, % at 21.7 µM; 0.97% of 220,000 active; AID 1021;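 active = compounds that cut the binding signal by more than half at the single screening dose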;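 also: His-tagged Mcl-1 with europium anti-His antibody binding Bid BH3 peptide; 0% = Mcl-1 plus peptide wells and 100% = peptide-only wells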
# Mcl1 Noxa PPI: Mcl-1/Noxa interaction inhibition. Q07820. TR-FRET Mcl-1/Noxa peptide binding, 2 h. inhibition, % at 21.7 µM. 1.5% of 220,000 active;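 active = compounds that cut the protein-peptide binding signal by more than 50% relative to plate controls in a single-dose test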;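 also: His-tagged Mcl-1 with rhodamine Noxa BH3 peptide and terbium anti-His antibody; 0% = Mcl-1 plus Noxa peptide wells and 100% = peptide-only wells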
# Arbovirus inh: blocks arbovirus infection. 0.37% of 200,000 active. inhibition, % at 10 µM. arbovirus infection cell-based antiviral screen; in the data active = inhibition above about 30%
# 14-3-3 Bad inh: disrupts binding of bovine 14-3-3 zeta to phospho-Bad peptide. P63103. TR-FRET 14-3-3zeta/Dy647-pBad peptide displacement, 1 h. inhibition, % at 21.7 µM. 0.71% of 220,000 active. AID 781;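 active = inhibition above about 70%, limit read from the data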;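 also: 0% = full 14-3-3 plus peptide FRET controls and 100% = background without 14-3-3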
# Target sequence (P63103 whole entry, looked up): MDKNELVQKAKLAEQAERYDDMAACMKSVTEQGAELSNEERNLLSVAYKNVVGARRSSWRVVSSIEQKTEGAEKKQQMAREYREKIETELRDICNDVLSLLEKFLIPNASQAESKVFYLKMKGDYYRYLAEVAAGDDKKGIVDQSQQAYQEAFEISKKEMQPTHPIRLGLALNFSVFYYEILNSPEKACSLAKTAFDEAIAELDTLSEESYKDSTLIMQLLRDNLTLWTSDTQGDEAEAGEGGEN
# The depositor's hits bear a star; x = no result given; ! = not confirmed by another sample.
SMILES,Bim-Mcl-1,Mcl1-Bid inh,Mcl1 Noxa PPI,Arbovirus inh,14-3-3 Bad inh
CC(C)Cn1ccc(=O)n(CC(C)C)c1=O,-10,55*,-5,-3,14
N=C(N)SCc1nc2ccccc2c(=O)n1-c1ccccc1,-3,-12,9,30*!,4
NC(=O)[C@@H]1CCCNc2c(I)cc([N+](=O)[O-])cc2C(=O)N[C@@H](CO)C(=O)NCC(=O)N1,0,5,-4,3,-6
CC1(C)CC(=O)C=C(NC2=CC3OC(c4ccccc4)OCC3OC2=O)C1 (centres undefined),-6,1,7,4,-3
Cc1ccc(S(=O)(=O)Nc2cccc3cccnc23)cc1,-3,-63,-81,-45,-14
O=CN/C=C/c1cc(O)ccc1O,x,-196,57*,x,0
CCc1ccc(S(=O)(=O)Nc2cc(SCC(=O)O)c(O)c3ccccc23)cc1,4,-29,56*,-4,41
Cc1ccc2[nH]c(=O)c(CN(C)C(=O)c3cccs3)cc2c1,0,4,12,16,1
COc1ccc(C2CC(c3c(-c4ccccc4)c4cc(Cl)ccc4[nH]c3=O)=NN2S(C)(=O)=O)cc1OC (centres undefined),0,59*,-5,3,27
CN(C)c1ccc(C(c2nnnn2C(C)(C)C)N2CCc3ccccc3C2)cc1 (centres undefined),0,-10,68*,7,13
Cc1ccc(NC2=NCC(=O)N2Cc2cccs2)cc1C,-1,4,22,-5,-2
CCOC(=O)c1ccc(N2CCN(c3ccccc3F)CC2)c(NC(=O)Nc2ccccc2)c1,-7,-27,-19,31*,4
CC1CCc2ccccc2N1C(=N)N(C)C (centres undefined),-1,-20,10,3,-10
COCCCN1C(=O)C(=O)/C(=C(/O)c2ccc(OC)cc2)C1c1cccc(OC)c1 (centres undefined),3,-17,64*,-3,48
COc1ccc2[nH]c(C)cc(=O)c2c1,0,23,13,6,8
COc1ccc(S(=O)(=O)N2CCN(C(=O)Cc3cccs3)CC2)cc1,-4,4,10,9,-3
O=S(=O)(Nc1ccncc1Cl)c1ccc2ccccc2c1,0,-17,-3,1,72*
Clc1ccccc1C1=Nn2c(nnc2-c2ccncc2)SC1,0,-12,9,59*,7
COc1cccc(Nc2nnc(SCC(=O)Nc3sccc3C(N)=O)s2)c1,0,4,60*,1,60
COc1cc([N+](=O)[O-])ccc1N=Nc1c(N)[nH]n(-c2ccccc2)c1=O,0,-49,25,-17,-4
O=C(CCN1C(=O)S/C(=C\c2ccccc2)C1=O)Nc1ccc(S(=O)(=O)Nc2nccs2)cc1,-1,-84,82*,6,-5
O=C(CC1NC(=S)NC1=O)c1ccc(Cl)cc1 (centres undefined),x,-9,6,x,0
Cc1cc2cc(CNC(=O)c3ccc(Br)o3)ccc2n1C,x,-81,59*,-3,7
COc1ccccc1Nc1ccc(Nc2ccccc2OC)nn1,-4,-49,13,-5,-6
CCOC(=O)C1=C(O)c2ccccc2C(=O)/C1=C\c1ccc(C)cc1,2,27,79*,-16,-11
SMILES,Bim-Mcl-1,Mcl1-Bid inh,Mcl1 Noxa PPI,Arbovirus inh,14-3-3 Bad inh
COC(=O)C1=C(C(=O)OC)[C@@H]2N(Cc3ccccc3)c3ccccc3[C@@]23C[C@@H](C(=O)OC)N=C3N1,x,-16,1,x,2
O=C(C1=C[C@@H](c2csc3ccccc23)C[C@@H](OCc2ccc(CO)cc2)O1)N1CCN(Cc2ccccc2)CC1,0,1,4,-10,2
Cc1ccc2nc(Cl)c(C3CC(c4cccs4)=NN3S(C)(=O)=O)cc2c1 (centres undefined),-3,1,13,4,-9
Cc1ccccc1-n1sc2cc(F)ccc2c1=O,-4,-91,16,-25,-29
O=C(COc1ccccc1[N+](=O)[O-])Nc1ccc(NC(=O)c2cc3ccccc3o2)cc1,-1,41,-28,-10,90*
CCOC(=O)N1CCN(Cc2ccccc2Cl)CC1,-1,-13,1,1,75*
C=CCn1c(SCc2ccc([N+](=O)[O-])cc2)nnc1C(C)NC(=O)c1ccccc1 (centres undefined),0,94*,15,7,-7
O=C(Nc1ccccc1)C1=C[C@@H](c2ccc(Br)cc2)C[C@@H](OCCCCO)O1,-3,-4,-6,-13,3
CNC(=O)COC(=O)c1cc(-c2ccco2)nc2ccccc12,x,1,76*,x,61
CCN(CC)S(=O)(=O)c1cccc(C(=O)N/N=C/c2ccc(N3CCOCC3)cc2)c1,-3,-25,11,-8,-15
Cc1ccc(-n2nc(C)c3onc(C)c3c2=O)cc1,x,-7,-5,x,-5
Nc1[nH]n(-c2ccccc2)c(=O)c1N=Nc1ccccc1,x,-21,3,x,-3
O=S(=O)(c1ccc(N=C2NN=C(c3cc(F)ccc3F)CS2)cc1)N1CCOCC1,-6,-26,16,-14,-21
COCCn1c(-c2ccc(OC)cc2)cnc1SCC(=O)Nc1ccc(OC)cc1OC,-2,-60,-2,3,21
Cc1cccn2cc(COc3ccc(-c4ccccc4)cc3)nc12,-4,-8,11,2,79*
Cc1cc(/C=N/n2c(COc3ccccc3)nc3ccccc3c2=O)c(O)c([N+](=O)[O-])c1,0,-17,100*,-28,49
Cc1ccc(C(C)C)c(OCC(O)CN2CCN(CCO)CC2)c1 (centres undefined),1,53*,32,-6,50
O=C(NCc1ccccc1)c1ccc2c(=O)n(CC3CCCO3)c(=S)[nH]c2c1 (centres undefined),-2,-44,4,1,10
Cc1ccccc1N=C1NC(=O)/C(=C/c2cccn2C)S1,x,-33,2,x,-4
O=C(NCc1n[nH]c(=S)n1-c1ccc(Br)cc1)c1cccs1,-1,-26,19,-1,-22
O=C1c2[nH]nc(-c3ccccc3O)c2C(c2ccc(F)cc2)N1CC1CCCO1 (centres undefined),-1,5,20,33*,0
CCC(C)NC(=O)/C=C1\Sc2ccccc2NC1=O (centres undefined),-6,-30,14,-9,-2
Nc1nc(-c2ccc(Cl)cc2)nc(-c2ccc(Cl)cc2)n1,x,-29,-17,x,5
CC(C)Cn1cc(Cl)c(=O)n(CC(C)C)c1=O,2,-4,3,4,-2
O=C(CC1S/C(=N/N=C/c2cccs2)NC1=O)Nc1ccc(Cl)cc1 (centres undefined),-1,-3,-13,-11,8
Cc1nn(CCCC(=O)N2CCN(c3ccc(F)cc3)CC2)c(C)c1[N+](=O)[O-],-1,-17,4,0,-4
CC1=NOC(=O)/C1=C/c1ccc(N(C)C)cc1,-2,-32,24,0,-14
COc1cc2[nH]c(=O)c(C(=O)NCCCN3CCOCC3)c(O)c2cc1OC,-3,12,68*,6,-5
